Assay results as given in the supplement of paper PMC10849652.
The full data set covers some 8,800 targets. This sample favours those with a hit. About 0.5% of all pairs of compound and target were hits.

Tests used:
Assay in all cases: log2 fold change, soluble protein after heating vs DMSO (PISA); higher = thermal stabilisation; K562 lysate, 10 uM; active = over 0.2 and 3.5 SD of the protein, either way, in both replicates (recomputed)
vemurafenib = compound: CCCS(=O)(=O)Nc1ccc(F)c(C(=O)c2c[nH]c3ncc(-c4ccc(Cl)cc4)cc23)c1F [vemurafenib]
Method in brief: (§1)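 Log-two fold change in thermal stability relative to solvent controls is reported from duplicates. For each sample, crude K562 extract from dounce-homogenised pellets in PBS pH 7.4 with 1 mM MgCl2, at 1 mg/mL protein, was treated with 10 μM compound for 30 min. Aliquots heated for 3 min across 48°C-58°C were pooled, brought to 0.5% NP-40 at 4°C and cleared at 21,000xg for 90 min. The supernatant was quantified by TMTpro 16plex LC-MS/MS with channel sums equalised.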

[1] = compound: CCCS(=O)(=O)Nc1ccc(F)c(C(=O)c2c[nH]c3ncc(Cl)cc23)c1F
Method in brief: as §1

barasertib = compound: CCN(CCCOc1ccc2c(Nc3cc(CC(=O)Nc4cccc(F)c4)[nH]n3)ncnc2c1)CCOP(=O)(O)O [barasertib]
Method in brief: as §1

[2] = compound: CC[C@@H]1C(=O)N(C)c2cnc(Nc3ccc(C(=O)NC4CCN(C)CC4)cc3OC)nc2N1C1CCCC1
Method in brief: as §1

volasertib = compound: CC[C@@H]1C(=O)N(C)c2cnc(Nc3ccc(C(=O)N[C@H]4CC[C@H](N5CCN(CC6CC6)CC5)CC4)cc3OC)nc2N1C(C)C [volasertib]
Method in brief: as §1

[3] = compound: CCn1c(C(=O)N(C2CC2)C2CC2)cc2c3c(ncn3C)c(Nc3cc(C)n(C)n3)nc21
Method in brief: as §1

[4] = compound: CCn1cc(-c2ccnc3[nH]c(-c4cccc(CN(C)C)c4)cc23)c(-c2ccc(NC(=O)N(C)C)cc2)n1
Method in brief: as §1

[5] = compound: CN1CCC(CNc2ccc3ncc(-c4cccc(OC(F)(F)F)c4)n3n2)CC1
Method in brief: as §1

saracatinib = compound: CN1CCN(CCOc2cc(OC3CCOCC3)c3c(Nc4c(Cl)ccc5c4OCO5)ncnc3c2)CC1 [saracatinib]
Method in brief: as §1

sotrastaurin = compound: CN1CCN(c2nc(C3=C(c4c[nH]c5ccccc45)C(=O)NC3=O)c3ccccc3n2)CC1 [sotrastaurin]
Method in brief: as §1

alvocidib = compound: CN1CC[C@H](c2c(O)cc(O)c3c(=O)cc(-c4ccccc4Cl)oc23)[C@H](O)C1 [alvocidib]
Method in brief: as §1

Tubastatin A = compound: CN1CCc2c(c3ccccc3n2Cc2ccc(C(=O)NO)cc2)C1 [Tubastatin A]
Method in brief: as §1

[6] = compound: CNC(=O)C1=CC=CC=C1NC2=NC(=NC=C2Cl)NC3=C(C=C(C=C3)N4CCOCC4)OC
Method in brief: as §1

defactinib = compound: CNC(=O)c1ccc(Nc2ncc(C(F)(F)F)c(NCc3nccnc3N(C)S(C)(=O)=O)n2)cc1 [defactinib]
Method in brief: as §1

[7] = compound: CNc1nc(-c2ccc3c(N)n[nH]c3c2)cc(N2C[C@@H](C(=O)NC3CCCCC3)CC[C@H]2C)n1
Method in brief: as §1

encorafenib = compound: COC(=O)N[C@@H](C)CNc1nccc(-c2cn(C(C)C)nc2-c2cc(Cl)cc(NS(C)(=O)=O)c2F)n1 [encorafenib]
Method in brief: as §1

[8] = compound: COC(=O)[C@H](CCSC)NC(=O)C1=C(C=C(C=C1)NC[C@H](CS)N)C2=CC=CC=C2
Method in brief: as §1

alisertib = compound: COc1cc(Nc2ncc3c(n2)-c2ccc(Cl)cc2C(c2c(F)cccc2OC)=NC3)ccc1C(=O)O [alisertib]
Method in brief: as §1

[9] = compound: COc1cc2nc(-c3cc(F)ccc3O)nc(N[C@@H]3CNC[C@H]3C(C)(C)O)c2cc1OC
Method in brief: as §1

gefitinib = compound: COc1cc2ncnc(Nc3ccc(F)c(Cl)c3)c2cc1OCCCN1CCOCC1 [gefitinib]
Method in brief: as §1

Measured: log2 fold change

HERC2 (UniProt O95714)
active: Tubastatin A -0.316
inactive: vemurafenib 0.034 | [1] 0.004 | barasertib 0.038 | [2] -0.038 | volasertib -0.01 | [3] 0.039 | [4] 0.032 | [5] -0.021 | saracatinib 0.037 | sotrastaurin 0.047 | alvocidib -0.075 | [6] -0.109 | defactinib -0.085 | [7] -0.077 | encorafenib 0.027 | [8] 0.111 | alisertib -0.007 | [9] 0.005 | gefitinib 0.004

HDAC1 (UniProt Q13547)
Chain of UniProt Q13547 (Q13547 whole entry, looked up): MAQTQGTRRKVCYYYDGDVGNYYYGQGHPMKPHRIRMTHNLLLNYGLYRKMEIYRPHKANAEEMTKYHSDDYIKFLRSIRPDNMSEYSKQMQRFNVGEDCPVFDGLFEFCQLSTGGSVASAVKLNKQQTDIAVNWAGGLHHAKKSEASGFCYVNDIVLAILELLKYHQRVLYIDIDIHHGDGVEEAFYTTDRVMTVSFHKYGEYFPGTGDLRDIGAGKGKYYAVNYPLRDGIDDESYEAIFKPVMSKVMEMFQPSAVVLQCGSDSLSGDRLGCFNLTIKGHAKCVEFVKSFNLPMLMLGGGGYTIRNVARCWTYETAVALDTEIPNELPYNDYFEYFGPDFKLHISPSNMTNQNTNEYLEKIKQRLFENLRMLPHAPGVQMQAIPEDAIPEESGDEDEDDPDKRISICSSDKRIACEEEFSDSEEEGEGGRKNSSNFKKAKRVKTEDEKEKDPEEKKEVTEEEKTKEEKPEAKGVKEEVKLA
inactive: vemurafenib 0.01 | [1] 0.022 | barasertib -0.001 | [2] -0.004 | volasertib -0.019 | [3] 0.03 | [4] -0.036 | [5] -0.001 | saracatinib 0.014 | sotrastaurin -0.011 | alvocidib 0.003 | Tubastatin A -0.027 | [6] -0.015 | defactinib 0.014 | [7] -0.012 | encorafenib 0.006 | [8] 0.04 | alisertib 0.017 | [9] -0.031 | gefitinib 0.004

HAUS6 (UniProt Q7Z4H7)
inactive: vemurafenib 0.004 | [1] 0.092 | barasertib 0.025 | [2] 0.012 | volasertib -0.068 | [3] 0.015 | [4] -0.063 | [5] 0.014 | saracatinib 0.01 | sotrastaurin 0.022 | alvocidib -0.043 | Tubastatin A -0.084 | [6] 0.008 | defactinib 0.031 | [7] -0.004 | encorafenib 0.031 | [8] -0.025 | alisertib 0.03 | [9] 0.019 | gefitinib 0.017

GPX4 (UniProt P36969)
Chain of UniProt P36969 (P36969 whole entry, looked up): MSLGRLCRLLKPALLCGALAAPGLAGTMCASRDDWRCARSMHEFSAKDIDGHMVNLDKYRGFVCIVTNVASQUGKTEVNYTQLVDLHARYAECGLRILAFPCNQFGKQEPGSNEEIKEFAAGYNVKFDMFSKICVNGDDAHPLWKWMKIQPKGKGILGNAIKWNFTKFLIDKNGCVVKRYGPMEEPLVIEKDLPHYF
inactive: vemurafenib -0.003 | [1] 0.025 | barasertib -0.002 | [2] -0.068 | volasertib -0.038 | [3] 0.013 | [4] 0.027 | [5] -0.079 | saracatinib 0.02 | sotrastaurin 0.012 | alvocidib 0.031 | Tubastatin A -0.099 | [6] -0.006 | defactinib 0.048 | [7] -0.051 | encorafenib 0.004 | [8] -0.023 | alisertib 0.041 | [9] 0 | gefitinib 0.016

KDM6A (UniProt O15550)
inactive: vemurafenib -0.045 | [1] 0.006 | barasertib 0.017 | [2] 0.035 | volasertib -0.036 | [3] -0.017 | [4] 0.089 | [5] 0.067 | saracatinib 0.029 | sotrastaurin -0.01 | alvocidib -0.057 | Tubastatin A -0.057 | [6] 0.041 | defactinib -0.048 | [7] 0.006 | encorafenib 0.054 | [8] 0.018 | alisertib -0.025 | [9] -0.005 | gefitinib -0.011

INF2 (UniProt Q27J81)
inactive: vemurafenib 0 | [1] -0.059 | barasertib 0.104 | [2] -0.07 | volasertib -0.052 | [3] -0.01 | [4] -0.064 | [5] -0.045 | saracatinib 0.036 | sotrastaurin 0.019 | alvocidib -0.027 | Tubastatin A -0.062 | [6] 0.022 | defactinib 0.117 | [7] -0.104 | encorafenib -0.068 | [8] 0.083 | alisertib -0.008 | [9] -0.01 | gefitinib -0.009

IARS2 (UniProt Q9NSE4)
Chain of UniProt Q9NSE4 (Q9NSE4 whole entry, looked up): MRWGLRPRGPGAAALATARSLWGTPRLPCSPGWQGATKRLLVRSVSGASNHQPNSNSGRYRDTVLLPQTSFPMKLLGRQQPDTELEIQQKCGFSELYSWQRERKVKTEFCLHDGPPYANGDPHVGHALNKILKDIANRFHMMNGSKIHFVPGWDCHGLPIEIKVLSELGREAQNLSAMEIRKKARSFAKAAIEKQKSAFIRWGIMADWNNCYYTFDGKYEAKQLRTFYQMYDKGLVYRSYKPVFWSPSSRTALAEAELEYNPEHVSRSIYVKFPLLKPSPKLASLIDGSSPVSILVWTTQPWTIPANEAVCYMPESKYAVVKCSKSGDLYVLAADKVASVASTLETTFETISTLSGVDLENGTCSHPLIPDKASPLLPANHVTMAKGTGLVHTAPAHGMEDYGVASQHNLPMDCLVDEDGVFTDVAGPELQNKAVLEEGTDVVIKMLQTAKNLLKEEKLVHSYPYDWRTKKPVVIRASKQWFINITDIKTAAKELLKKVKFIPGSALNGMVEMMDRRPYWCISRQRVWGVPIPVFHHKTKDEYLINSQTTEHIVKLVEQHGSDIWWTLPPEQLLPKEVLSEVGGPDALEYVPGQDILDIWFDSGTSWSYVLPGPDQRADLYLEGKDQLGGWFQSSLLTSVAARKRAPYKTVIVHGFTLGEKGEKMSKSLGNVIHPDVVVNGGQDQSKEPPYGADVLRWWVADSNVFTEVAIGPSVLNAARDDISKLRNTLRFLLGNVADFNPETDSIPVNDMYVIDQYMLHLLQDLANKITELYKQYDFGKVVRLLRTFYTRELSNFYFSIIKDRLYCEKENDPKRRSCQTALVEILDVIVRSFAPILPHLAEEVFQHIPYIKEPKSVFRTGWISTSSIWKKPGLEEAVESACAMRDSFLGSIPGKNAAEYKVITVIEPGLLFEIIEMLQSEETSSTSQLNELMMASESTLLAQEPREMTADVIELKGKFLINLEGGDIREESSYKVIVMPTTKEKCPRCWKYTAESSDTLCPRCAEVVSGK
inactive: vemurafenib -0.007 | [1] -0.005 | barasertib 0.037 | [2] -0.003 | [3] -0.013 | [4] 0.198 | [5] -0.032 | saracatinib -0.002 | sotrastaurin 0.003 | alvocidib 0.072 | Tubastatin A 0.021 | [6] -0.026 | defactinib 0.004 | [7] -0.003 | encorafenib -0.006 | [8] 0.014 | alisertib -0.013 | [9] -0.011 | gefitinib 0.004
active: volasertib 0.312

KHK isoform 2 (UniProt P50053)
Chain of UniProt P50053 (P50053 whole entry, looked up): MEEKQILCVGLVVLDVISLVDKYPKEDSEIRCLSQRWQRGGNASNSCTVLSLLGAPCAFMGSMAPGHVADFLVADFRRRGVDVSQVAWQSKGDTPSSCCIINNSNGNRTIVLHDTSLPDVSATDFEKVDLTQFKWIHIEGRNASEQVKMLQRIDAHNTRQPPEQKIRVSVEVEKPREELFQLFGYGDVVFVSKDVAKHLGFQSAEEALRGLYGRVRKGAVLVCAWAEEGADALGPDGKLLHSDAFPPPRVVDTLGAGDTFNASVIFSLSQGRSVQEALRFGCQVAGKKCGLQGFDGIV
active: [4] 0.404
inactive: vemurafenib -0.021 | [1] 0 | barasertib 0.052 | [2] -0.053 | volasertib 0.017 | [3] 0.076 | [5] -0.072 | saracatinib 0.067 | sotrastaurin 0.013 | alvocidib 0.058 | Tubastatin A -0.001 | [6] -0.057 | defactinib -0.038 | [7] -0.068 | encorafenib 0.03 | [8] -0.02 | alisertib 0.008 | [9] 0.083 | gefitinib -0.038

HNRNPLL (UniProt Q8WVV9)
Chain of UniProt Q8WVV9 (Q8WVV9 whole entry, looked up): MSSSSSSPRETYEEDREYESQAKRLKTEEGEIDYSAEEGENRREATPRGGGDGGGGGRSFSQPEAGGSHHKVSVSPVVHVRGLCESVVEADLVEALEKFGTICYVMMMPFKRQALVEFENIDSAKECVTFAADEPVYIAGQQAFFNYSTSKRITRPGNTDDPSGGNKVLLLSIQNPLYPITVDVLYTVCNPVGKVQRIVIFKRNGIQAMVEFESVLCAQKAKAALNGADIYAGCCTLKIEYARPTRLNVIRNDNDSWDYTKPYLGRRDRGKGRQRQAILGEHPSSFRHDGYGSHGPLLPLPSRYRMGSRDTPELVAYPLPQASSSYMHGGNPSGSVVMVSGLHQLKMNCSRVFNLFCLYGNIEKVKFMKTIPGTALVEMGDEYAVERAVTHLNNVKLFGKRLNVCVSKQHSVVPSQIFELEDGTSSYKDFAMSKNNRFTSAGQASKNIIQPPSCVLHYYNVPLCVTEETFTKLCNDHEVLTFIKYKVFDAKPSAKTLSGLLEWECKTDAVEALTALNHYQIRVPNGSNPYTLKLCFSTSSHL
inactive: vemurafenib 0.004 | [1] 0.046 | barasertib 0.018 | [2] 0.008 | volasertib -0.027 | [3] -0.004 | [4] -0.006 | [5] -0.013 | saracatinib -0.001 | sotrastaurin 0.034 | alvocidib 0.015 | Tubastatin A -0.164 | [6] 0.021 | defactinib 0.035 | [7] -0.016 | encorafenib 0.082 | [8] -0.07 | alisertib -0.016 | [9] 0.011 | gefitinib -0.052

IMMT (UniProt C9J406)
inactive: vemurafenib -0.018 | [1] -0.036 | barasertib -0.105 | [2] 0.098 | volasertib -0.015 | [3] 0.018 | [4] -0.464 | [5] -0.037 | saracatinib 0.074 | sotrastaurin 0.02 | alvocidib -0.027 | Tubastatin A -0.076 | [6] -0.162 | defactinib 0.075 | [7] 0.008 | encorafenib -0.085 | [8] -0.166 | alisertib -0.031 | [9] -0.073 | gefitinib -0.052

GMIP (UniProt Q9P107)
inactive: vemurafenib 0.041 | [1] 0.048 | barasertib -0.024 | [2] -0.01 | volasertib 0 | [3] -0.005 | [4] -0.027 | [5] -0.004 | saracatinib 0.007 | sotrastaurin 0.034 | alvocidib -0.078 | Tubastatin A -0.139 | [6] 0.088 | defactinib 0.033 | [7] -0.01 | encorafenib 0.061 | [8] 0.031 | alisertib -0.014 | [9] -0.078 | gefitinib 0.11

INPP4A (UniProt Q96PE3)
active: barasertib 0.382
inactive: vemurafenib -0.03 | [1] 0.011 | [2] -0.017 | volasertib -0.034 | [3] 0.031 | [4] 0.021 | [5] 0.015 | saracatinib -0.025 | sotrastaurin -0.008 | alvocidib -0.032 | Tubastatin A -0.051 | [6] 0.033 | defactinib 0.046 | [7] 0.009 | encorafenib 0.01 | [8] -0.019 | alisertib -0.026 | [9] 0.01 | gefitinib -0.033

HNRNPUL2 (UniProt Q1KMD3)
Chain of UniProt Q1KMD3 (Q1KMD3 whole entry, looked up): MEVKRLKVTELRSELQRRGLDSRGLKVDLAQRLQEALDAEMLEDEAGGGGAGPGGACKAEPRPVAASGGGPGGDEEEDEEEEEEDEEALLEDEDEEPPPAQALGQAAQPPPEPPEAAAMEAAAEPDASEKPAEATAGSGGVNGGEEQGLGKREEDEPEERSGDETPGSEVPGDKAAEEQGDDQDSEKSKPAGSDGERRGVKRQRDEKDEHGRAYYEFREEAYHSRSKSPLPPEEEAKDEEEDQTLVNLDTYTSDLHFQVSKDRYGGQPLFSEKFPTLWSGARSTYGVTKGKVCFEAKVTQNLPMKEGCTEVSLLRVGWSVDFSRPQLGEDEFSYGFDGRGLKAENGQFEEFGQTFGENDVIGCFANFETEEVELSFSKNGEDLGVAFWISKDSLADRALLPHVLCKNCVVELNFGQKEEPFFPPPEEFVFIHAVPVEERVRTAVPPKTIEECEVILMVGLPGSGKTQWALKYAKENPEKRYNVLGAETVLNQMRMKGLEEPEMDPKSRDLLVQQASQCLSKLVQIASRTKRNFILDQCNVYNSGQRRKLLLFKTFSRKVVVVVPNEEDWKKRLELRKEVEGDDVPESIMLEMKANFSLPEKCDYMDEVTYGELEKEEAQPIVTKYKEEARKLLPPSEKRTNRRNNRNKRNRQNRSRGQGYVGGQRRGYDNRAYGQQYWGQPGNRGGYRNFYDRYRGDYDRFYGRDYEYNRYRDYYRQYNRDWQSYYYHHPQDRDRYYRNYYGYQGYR
inactive: vemurafenib 0.024 | [1] 0.017 | barasertib 0.038 | [2] 0.005 | volasertib -0.009 | [3] -0.012 | [4] -0.029 | [5] 0.008 | saracatinib 0.029 | sotrastaurin 0.04 | alvocidib -0.001 | Tubastatin A 0.007 | [6] 0.004 | defactinib 0.002 | [7] -0.009 | encorafenib -0.023 | [8] 0.105 | alisertib 0.009 | [9] 0.019 | gefitinib -0.023

HSD17B12 (UniProt Q53GQ0)
Chain of UniProt Q53GQ0 (Q53GQ0 whole entry, looked up): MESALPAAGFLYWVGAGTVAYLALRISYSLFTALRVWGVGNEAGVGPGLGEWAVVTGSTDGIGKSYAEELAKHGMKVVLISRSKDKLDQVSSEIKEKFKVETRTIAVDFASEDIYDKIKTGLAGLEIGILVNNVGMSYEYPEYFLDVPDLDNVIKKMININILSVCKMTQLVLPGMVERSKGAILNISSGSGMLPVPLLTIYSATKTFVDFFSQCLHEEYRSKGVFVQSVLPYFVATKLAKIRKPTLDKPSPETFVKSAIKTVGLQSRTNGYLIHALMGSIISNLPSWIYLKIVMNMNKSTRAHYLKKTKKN
active: [4] -0.304
inactive: vemurafenib 0.073 | [1] 0.005 | barasertib 0.047 | [2] 0.003 | volasertib -0.096 | [3] -0.024 | [5] -0.107 | saracatinib 0.105 | sotrastaurin 0.071 | alvocidib 0.012 | Tubastatin A -0.089 | [6] -0.11 | defactinib -0.021 | [7] -0.046 | encorafenib -0.016 | [8] 0.035 | alisertib 0.022 | [9] 0.009 | gefitinib -0.131

GTF2H1 (UniProt P32780)
Chain of UniProt P32780 (P32780 whole entry, looked up): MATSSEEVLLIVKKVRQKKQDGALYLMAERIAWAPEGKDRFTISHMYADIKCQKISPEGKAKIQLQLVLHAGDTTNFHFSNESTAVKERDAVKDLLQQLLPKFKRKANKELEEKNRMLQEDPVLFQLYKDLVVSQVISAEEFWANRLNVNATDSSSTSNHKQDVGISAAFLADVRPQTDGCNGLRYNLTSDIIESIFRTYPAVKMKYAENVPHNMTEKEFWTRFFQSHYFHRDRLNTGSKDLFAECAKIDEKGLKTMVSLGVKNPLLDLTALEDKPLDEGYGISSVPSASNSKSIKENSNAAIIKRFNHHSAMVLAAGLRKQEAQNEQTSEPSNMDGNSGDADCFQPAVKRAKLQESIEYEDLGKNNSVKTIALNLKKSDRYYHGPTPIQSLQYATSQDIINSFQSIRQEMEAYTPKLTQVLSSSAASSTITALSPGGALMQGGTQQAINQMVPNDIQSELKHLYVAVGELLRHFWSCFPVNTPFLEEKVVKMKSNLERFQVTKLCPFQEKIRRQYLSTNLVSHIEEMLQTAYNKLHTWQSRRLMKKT
inactive: vemurafenib 0.013 | [1] 0.014 | barasertib 0.014 | [2] -0.021 | volasertib -0.028 | [3] -0.028 | [4] -0.042 | [5] -0.075 | saracatinib 0.018 | sotrastaurin -0.012 | alvocidib -0.053 | Tubastatin A -0.023 | [6] 0.05 | defactinib 0.041 | [7] 0.031 | encorafenib -0.004 | [8] -0.059 | alisertib 0.065 | [9] -0.021 | gefitinib -0.015

GLYR1 (UniProt Q49A26)
Chain of UniProt Q49A26 (Q49A26 whole entry, looked up): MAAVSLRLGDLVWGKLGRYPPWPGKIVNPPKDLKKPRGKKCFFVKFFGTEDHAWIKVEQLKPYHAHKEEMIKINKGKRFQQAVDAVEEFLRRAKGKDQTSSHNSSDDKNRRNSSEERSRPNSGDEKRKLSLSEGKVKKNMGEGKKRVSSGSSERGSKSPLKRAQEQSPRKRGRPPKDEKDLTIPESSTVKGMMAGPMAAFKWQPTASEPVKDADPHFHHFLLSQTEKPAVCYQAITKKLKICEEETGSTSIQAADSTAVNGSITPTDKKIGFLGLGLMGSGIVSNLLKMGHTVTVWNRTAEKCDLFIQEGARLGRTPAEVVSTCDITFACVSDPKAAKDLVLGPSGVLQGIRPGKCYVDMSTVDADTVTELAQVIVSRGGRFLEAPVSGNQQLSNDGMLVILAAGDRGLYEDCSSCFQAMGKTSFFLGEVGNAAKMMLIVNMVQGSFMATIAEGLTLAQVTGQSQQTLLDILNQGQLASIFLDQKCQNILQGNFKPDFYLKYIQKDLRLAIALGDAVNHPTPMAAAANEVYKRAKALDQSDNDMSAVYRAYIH
inactive: vemurafenib -0.059 | [1] 0.019 | barasertib 0.162 | [2] 0.045 | volasertib -0.005 | [3] 0.011 | [4] -0.088 | [5] 0.038 | saracatinib 0.05 | sotrastaurin 0.064 | alvocidib 0.013 | Tubastatin A -0.007 | [6] -0.046 | defactinib -0.084 | [7] -0.078 | encorafenib -0.001 | [8] 0.074 | alisertib -0.011 | [9] -0.046 | gefitinib -0.093
